Here are results for 65 molecules from PubChem BioAssay AID588342 (National Center for Advancing Translational Sciences (NCATS), 2011).

Molecules are shown by their SMILES. The campaign covered roughly 360,000 compounds. About 25,000 (6.9%) were called active. Entries that show only a call come without a potency. Inconclusive results (about 9%) are left out. The sample holds actives, similar compounds and a random draw of the others, so the mix is not that of the screen. Calls come from the whole dose curve; as a rule, active = well fitted inhibition curve with a large enough effect; inconclusive = small, poorly fitted or top-dose-only effect; inactive = flat fitted curve, though single readings scatter.
Potency is the fitted concentration of half-maximal effect.

Sequence of Luciferin 4-monooxygenase (Photinus pyralis) (P08659 whole entry, looked up): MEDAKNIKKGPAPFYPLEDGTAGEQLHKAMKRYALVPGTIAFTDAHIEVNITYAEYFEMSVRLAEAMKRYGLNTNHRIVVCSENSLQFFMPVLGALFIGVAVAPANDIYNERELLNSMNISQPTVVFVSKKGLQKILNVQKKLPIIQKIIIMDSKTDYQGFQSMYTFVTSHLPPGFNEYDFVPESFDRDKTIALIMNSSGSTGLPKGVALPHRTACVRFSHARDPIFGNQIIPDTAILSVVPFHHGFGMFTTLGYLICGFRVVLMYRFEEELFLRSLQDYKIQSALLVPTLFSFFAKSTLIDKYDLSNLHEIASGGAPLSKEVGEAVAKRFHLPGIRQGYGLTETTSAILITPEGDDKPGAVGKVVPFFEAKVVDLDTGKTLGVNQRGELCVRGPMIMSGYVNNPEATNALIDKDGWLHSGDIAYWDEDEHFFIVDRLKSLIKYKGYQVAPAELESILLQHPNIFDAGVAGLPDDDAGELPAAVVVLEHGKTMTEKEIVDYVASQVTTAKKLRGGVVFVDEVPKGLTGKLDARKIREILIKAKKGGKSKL

The experiment concerns the target Luciferin 4-monooxygenase (Photinus pyralis) (UniProt P08659). Briefly: qHTS profiling assay for firefly luciferase inhibitor/activator using purifed enzyme and Km concentrations of substrates (counterscreen for miR-21 project). Note: nearly all actives have a fitted effect of over 55% in size. The settings on record: purified FLuc, luminescence inhibition; series mostly up to 57.5 µM. The gist of the method: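 Biochemical qHTS of compounds, final roughly 60 µM downward over six points, against 10 nM purified firefly luciferase using Km concentrations of substrates (10 uM D-luciferin, 10 uM ATP) in Tris acetate pH 7.5 buffer; luminescence output.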
(qHTS replaces the single test concentration by a dilution series.)
For `O=C(Nc1ccc(NC(=O)c2ccc3c(c2)OCO3)cc1)c1cccc(Cl)c1`, the Potency entry is “inactive”.
`C/C=C/C=C/C(=O)O`: the Potency entry was “inactive”.
On to `COC(=O)c1sc(NC(=O)COC(=O)C2CCC2)c(C(=O)OC)c1C`, for which the Potency result was “inactive”.
In the case of `O=P(O)(CN1CCCCC1)CN1CCCCC1` it was “inactive”; in that of `CC(=N\NC(=O)c1cc(Br)ccc1O)/C(=N/O)C(=O)Nc1ccccc1`, 15.1 µM (active); in that of `Cc1cc(F)ccc1S(=O)(=O)Nc1ccc(C(=O)N(C)Cc2ccco2)cc1`, “inactive”.
In the case of `CCCOc1cccc(C(=O)NCCCNC(=O)c2cccnc2)c1` it was “inactive”.
`COC1=C/C(=C/c2c(N)n3nc(CC(=O)N4CCOCC4)sc3nc2=O)C=CC1=O`: the Potency result was “inactive”.
Take `CSc1ccccc1NC(=O)COC(=O)CCCOc1ccc(C)cc1`: the Potency entry is “inactive”.
The entry for `CCCn1nc(C(=O)N2CCCc3ccccc32)c2ccccc2c1=O` is “inactive”.
Turning to `COc1ccc(NC(C)=O)cc1NC(=O)CN1CCN(c2ccc(F)cc2)CC1`, the Potency entry was “inactive”.
The figure for `COc1ccc(C2=Nc3cc(C)ccc3OC2)cc1` is 0.379 µM (active); for `CCCCc1nn2c(=O)cc(COC(=O)c3ccccc3NC(=O)C(C)(C)C)nc2s1` it is “inactive”.
In the case of `COc1ccc(C(=O)COC(=O)COc2ccc(C)c(C)c2)cc1` it was “inactive”; in that of `O=C(CSc1nnc(-c2ccncc2)o1)NCc1ccc(Cl)cc1`, “inactive”; in that of `COc1ccc(CNC(=O)c2cc3c(-c4ccccc4F)nn(C)c3s2)c(OC)c1`, “inactive”.
In the case of `Cc1ccc(S(=O)(=O)N2CCN(C(=O)c3ccccc3-c3nc4ccccc4s3)CC2)c(C)c1` it was “inactive”.
Turning to `N#Cc1nc(/C=C/c2ccc(F)cc2)oc1NC1CCCCC1`, the Potency entry is “inactive”.
In the case of `O=C(CCN1c2ccccc2Sc2ccccc21)Nc1ccccc1` it was “inactive”; in that of `COc1ccc(CCC(=O)OCC(=O)Nc2ccc(C)c(S(=O)(=O)N(C)C)c2)cc1`, “inactive”.
Consider `CCc1nonc1NC(=O)c1oc2ccc(Cl)cc2c1C`, for which the Potency entry is “inactive”.
In the case of `CC(=O)Nc1ccc(S(=O)(=O)N(C)CC(=O)NCCC2=CCCCC2)cc1` it was “inactive”; in that of `C=CCNC(=O)/C=C/c1ccc(C(C)C)cc1`, 19 µM (active).
In the case of `C#CCN1CC(C)/C(=N/O)CC1C` (stereo not given) it was “inactive”; in that of `COc1ccc(C(=O)C[n+]2ccc(N)c(C)c2C)cc1`, “inactive”; in that of `COCc1nnc(NC(=O)c2ccc3c(c2)OCO3)s1`, 23.9 µM (active).
The entry for `CC(CNC(=O)c1nnc(Cc2cccc(F)c2)o1)c1ccccc1` (stereo not given) is “inactive”.
On to `Cc1nc(Cl)cc(N/N=C/c2ccccc2)n1`, for which the Potency is 16.9 µM (active).
In the case of `COc1ccc(Cl)cc1NC(=O)Cn1c(=O)c2ccccc2n2nncc12` it was “inactive”; in that of `COCCNC(=O)NC(=O)COC(=O)C1(c2ccc(Cl)cc2)CC1`, “inactive”; in that of `O=c1c(Cl)c(NC2CC2)cnn1-c1ccccc1`, “inactive”.
The entry for `CCc1ccccc1NC(=O)c1ccc2nc(CCc3ccccc3)oc2c1` is “inactive”; for `COc1ccc(-c2noc(C(C)NS(=O)(=O)c3ccc(NC(C)=O)cc3)n2)cc1` (stereo not given) it is “inactive”; for `Cc1c(NC(=O)Nc2ccccc2Cl)sc(=S)n1C` it is “inactive”.
In the case of `COCCNC(=O)c1ccc2c(c1)N(Cc1cccc(Cl)c1)C(=O)c1ccccc1S2(=O)=O`, the Potency entry was “inactive”.
The entry for `CCc1ccc(CNC(=O)CCc2nc(-c3cccs3)no2)cc1` is “inactive”; for `Cc1ccc(C(=O)CSc2ccccc2C(=O)O)cc1` it is 4.26 µM (active); for `CCOc1ccccc1C(=O)Nc1ccc(S(=O)(=O)N2CCCCC2c2cccnc2)cc1` (stereo not given) it is “inactive”.
In the case of `COC(=O)[C@]1(C)CCC[C@@]2(C)C3CC[C@]4(OC(C)=O)C[C@@]3(CCC21)CC4=NO` (stereo not given in full) it was “inactive”.
For the molecule `CCS(=O)(=O)C1=NSC2=NC(=O)/C(=C\c3ccc(OS(=O)(=O)c4ccccc4)cc3)C(=N)N21`, the Potency entry is “inactive”.
On to `Cc1nc2ccc(C(=O)N3CCN(c4ccccc4)CC3)cc2s1`, for which the Potency entry was “inactive”.
The entry for `COc1ccc2oc(=N)c(C(=O)Nc3ccc(Br)cc3)cc2c1` is “inactive”; for `COC(=O)C(NS(=O)(=O)c1ccc(F)cc1)c1ccccc1` (stereo not given) it is “inactive”; for `O=C(CC(O)(C(F)(F)F)C(F)(F)F)Nc1ccc(Cl)c(Cl)c1` it is “inactive”.
The entry for `Cc1cccc(-n2cnc(C(=O)NNC(=S)Nc3ccccc3)c2)n1` is “inactive”; for `COc1cccc2cc(C(N)=O)/c(=N\NC(=O)c3ccccc3)oc12` it is 1.69 µM (active); for `Cc1cc2c(C)nc(N/N=C/c3ccccc3)nc2o1` it is 9.53 µM (active).
In the case of `COc1cccc(NC(=O)Cn2c(=O)cc(C)c3c(C)nn(-c4cccc(F)c4)c32)c1` it was “inactive”; in that of `COc1ccccc1-c1nnc(NC(=O)c2ccc3ncsc3c2)o1`, 13.5 µM (active).
Regarding `O=C(Nc1nc(-c2cccnc2)cs1)c1ccccc1F`, the Potency result was “inactive”.
In the case of `CCOc1cccc(NC(=O)Cn2nc(-c3ccc4c(c3)OCCO4)ccc2=O)c1` it was “inactive”; in that of `O=C(Nc1ccc(C2CC2(Cl)Cl)cc1)c1cccc([N+](=O)[O-])c1` (stereo not given), 12 µM (active).
In the case of `CC(C)Cc1nnc(NC(=O)CCc2ccccc2)s1` it was “inactive”; in that of `CNS(=O)(=O)c1ccc(NC(=O)Nc2ccc3c(c2)OCO3)cc1`, 6.01 µM (active); in that of `CCn1c(NC(=O)c2nn(C)cc2Br)nc2ccccc21`, “inactive”.
In the case of `O=C(Nc1cccc(F)c1)NC1CCCCCCC1` it was 15.1 µM (active); in that of `C/C(=N\NS(=O)(=O)c1cccc([N+](=O)[O-])c1)c1cc2ccccc2o1`, “inactive”; in that of `CCOc1ccccc1NC(=O)C1CCCN(S(=O)(=O)c2cn(C)cn2)C1` (stereo not given), “inactive”.
As to `CC(C)Cn1c(C2CC(=O)N(c3ccccc3Cl)C2)nc2ccccc21` (stereo not given), the Potency result was “inactive”.
On to `CC1(C)CC(=O)C=C(c2ccc(Cl)c(C(F)(F)F)c2)C1`, for which the Potency result is “inactive”.
As for `O=C(N/N=C/c1ccco1)c1ccc(NC(=O)C2CC2)cc1`, the Potency entry was “inactive”.
The entry for `COc1ccccc1-n1c(-c2ccc(C)cc2)cn2c3c(=O)n(C)c(=O)n(C)c3nc12` is “inactive”; for `CCOC(=O)CN1C(=O)N[C@@H](c2ccc(Br)cc2)C(C(C)=O)=C1C` it is “inactive”; for `COC(=O)c1cccc(C(=O)N2CCCC(Nc3ccc4c(c3)OCCO4)C2)c1` (stereo not given) it is “inactive”.
For `CSc1nnc(-c2ccc(C(F)(F)F)cn2)o1`, the Potency result was “inactive”.
